The source made the active and inactive calls.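 The calls were made as follows, unless noted: active = NADPH fluorescence slope more negative than the mean of all samples by about 3 SD, 99.7% confidence; inactive = the rest.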
How the values were obtained:
[1] = inhibitors of TNFa-induced NFkB p65 translocation, primary screen, imaging, HUVEC, MLSMR starter and 10KST1 sets (AID 438;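 active = inhibition above 20% together with a positive visual image hit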;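 also: compound added about 3h40 before a 20 min TNFalpha stimulation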;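 as to inhibition: signal is the nuclear over cytoplasmic p65 intensity ratio per well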); settings: HUVEC TNFa-induced p65 nuclear translocation; cell count: measured here: nuclei count (cytotoxicity indicator), at 2.08 µM; inhibition: at 2 µM, stronger effect = higher value, 0% TNFa-plus-vehicle, 100% no-TNFa wells
[2] = inhibitors of mutant huntingtin aggregation, primary screen, imaging, exon1htt(103Q)mCFP cells, high-content imaging (AID 483;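 active = visual image review flags a hit and inhibition of aggregation exceeds 20%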;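 also: compound exposure lasted 3 days before fixation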;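 as to nuclei count: percent of the per-plate median nuclei count of sample wells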); settings: exon1htt(103Q)mCFP cell line, aggregate imaging, at 2 µM; inhibition of aggregation: stronger effect = higher value; nuclei count: measured here: cell count, toxicity
[3] = inhibitors of E-selectin induction by TNFa, primary screen, imaging, HUVEC, immunofluorescence, MLSMR starter and 10KST1 sets (AID 487;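 active = visually confirmed hit in the image check and inhibition above 20%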;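 as to inhibition: signal is fraction of cell area covered by stained E-selectin grains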;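 as to nuclei count: 100% = median nuclei count of all wells on the same plate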); settings: HUVEC TNFalpha-induced E-selectin immunofluorescence imaging, at 2 µM; inhibition: stronger effect = higher value; nuclei count: measured here: cell number, toxicity
[4] = target: Voltage-gated potassium channel subunit beta-2 (Rattus norvegicus) (UniProt P62483); assay: KvBeta enzyme negative modulators, primary screen, biochemical, NADPH fluorescence (AID 622;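 active = fluorescence slope higher than the sample average by over 3 SD, cut at about -0.22 in these data, passing the limit was not always enough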;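 also: slope of raw intensity against log time taken from 70 to 1610 s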); settings: recombinant KvBeta, 4-cyanobenzaldehyde reduction, at 10 µM, stronger effect = higher value
[5] = target: Voltage-gated potassium channel subunit beta-2 (Rattus norvegicus) (UniProt P62483); assay: KvBeta positive modulators, primary screen, biochemical, NADPH fluorescence (AID 623); settings: Recombinant KvBeta, NADPH fluorescence decrease slope, 10 min; at 10 µM; stronger effect = lower value;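 also: fluorescence intensity change per second fitted from 20 to 320 s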
[6] = target: Alpha-2C adrenergic receptor (Homo sapiens) (UniProt P18825); assay: modulators of alpha2C/GIRK thallium flux, primary screen, cell-based, HEK293 alpha2C/GIRK1/2 (AID 624;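 active = fluorescence slope after compound addition differing from the mean of all screened samples at 99.7% confidence, in either direction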;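 also: slope of fluorescence ratio to pre-addition baseline per second over 15 to 24 s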); settings: thallium flux BTC fluorescence, at 10 µM, actives lie on both sides
[7] = inhibitors of Sendai virus-induced IRF3 signaling, primary screen, TLR/RLR signaling modifier project, cell-based, Sendai virus stimulus, luciferase, 10K MLSCN set (AID 602276;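 active = inhibition at or above 50% at 10 µM; inactive = inhibition below 50%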;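 also: firefly luciferase from ISG56 promoter only with Renilla not read in this screen; 0% = Sendai virus plus DMSO and 100% = medium plus DMSO without virus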); settings: HEK293 RL24 IRF3 luciferase reporter, at 10 µM, stronger effect = higher value
[8] = inhibitors of poly I:C-induced TLR3 signaling, primary screen, cell-based, poly I:C stimulus, luciferase, 10K MLSCN set (AID 602277;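 active = inhibition of the reporter signal at or above 50%; inactive = inhibition below 50%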); settings: HEK293-TLR3 RL24 IRF3 luciferase reporter, at 10 µM, stronger effect = higher value

Chain of Voltage-gated potassium channel subunit beta-2 (Rattus norvegicus) (P62483 whole entry, looked up): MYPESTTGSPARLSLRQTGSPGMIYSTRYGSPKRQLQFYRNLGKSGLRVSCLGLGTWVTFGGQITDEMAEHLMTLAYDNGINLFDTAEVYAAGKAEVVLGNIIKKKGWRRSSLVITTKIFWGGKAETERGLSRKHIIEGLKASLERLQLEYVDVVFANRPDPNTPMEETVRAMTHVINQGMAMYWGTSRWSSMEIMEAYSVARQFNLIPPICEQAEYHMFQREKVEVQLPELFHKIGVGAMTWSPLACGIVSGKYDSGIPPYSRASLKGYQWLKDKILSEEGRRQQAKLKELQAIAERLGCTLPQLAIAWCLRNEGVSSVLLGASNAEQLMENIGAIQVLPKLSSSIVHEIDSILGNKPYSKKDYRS
Chain of Alpha-2C adrenergic receptor (Homo sapiens) (P18825 whole entry, looked up): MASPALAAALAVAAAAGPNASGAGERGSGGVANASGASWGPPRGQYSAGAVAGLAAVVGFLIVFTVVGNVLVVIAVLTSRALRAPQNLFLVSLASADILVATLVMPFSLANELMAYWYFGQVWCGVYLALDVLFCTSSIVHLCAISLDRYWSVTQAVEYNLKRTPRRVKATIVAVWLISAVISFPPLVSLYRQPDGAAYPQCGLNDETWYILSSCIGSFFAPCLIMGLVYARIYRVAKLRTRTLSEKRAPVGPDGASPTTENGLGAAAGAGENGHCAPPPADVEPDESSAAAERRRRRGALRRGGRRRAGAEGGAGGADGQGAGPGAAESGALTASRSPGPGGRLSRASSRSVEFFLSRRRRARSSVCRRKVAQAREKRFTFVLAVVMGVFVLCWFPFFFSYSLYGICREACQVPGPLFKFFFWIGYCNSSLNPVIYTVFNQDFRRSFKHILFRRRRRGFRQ

Compound	cell count [1]	inhibition [1]	inhibition of aggregation [2]	nuclei count [2]	inhibition [3]	nuclei count [3]	fluorescence slope [4]	NADPH fluorescence slope [5]	slope [6]	inhibition [7]	inhibition [8]
CCOC(=O)Cc1ccc(NS(=O)(=O)c2ccc(SC)cc2)cc1	326	-7.2% (inactive)	-3.4% (inactive)	97.6%	-95.5% (inactive)	109%	-0.494 (inactive)	-6.8e-05 (inactive)	0.00542 (inactive)	-2.4% (inactive)	9.62% (inactive)
CCc1nnc(NC(=O)c2ccc(COc3ccc(C)cc3)o2)s1	312	-1.9% (inactive)	6.3% (inactive)	109%	7.7% (inactive)	110%	-0.468 (inactive)	-0.00028 (inactive)	0.00745 (inactive)	-17.4% (inactive)	99.8% (active)
CS(=O)(=O)N1CCc2cc(S(=O)(=O)Nc3ccc4oc5c(c4c3)CCCC5)ccc21	484	7.3% (inactive)	-8.4% (inactive)	104%	-40% (inactive)	121%	-0.531 (inactive)	1.3e-05 (inactive)	0.00786 (inactive)	11.9% (inactive)	3.23% (inactive)
CCOc1ccc(CN2C(=O)c3ccccc3C2C(=O)NCc2cccnc2)cc1 (centres undefined)	500	-1.1% (inactive)	-9.9% (inactive)	110%	-52.5% (inactive)	94.3%	-0.599 (inactive)	-1.6e-05 (inactive)	0.00638 (inactive)	8.35% (inactive)	16.9% (inactive)
COc1cccc(-c2cc(C(=O)NCc3ccc(Cl)cc3)no2)c1	475	-3.9% (inactive)	-3.3% (inactive)	103%	13.3% (inactive)	95.6%	-0.474 (inactive)	1.7e-05 (inactive)	0.00826 (inactive)	46% (inactive)	-11.6% (inactive)
O=C(NCCCN1CCOCC1)c1cc(-c2ccc(O)cc2)on1	614	-1.6% (inactive)	-5.2% (inactive)	92.4%	-46.9% (inactive)	114%	-0.565 (inactive)	-3.8e-05 (inactive)	0.00654 (inactive)	2.55% (inactive)	-5.13% (inactive)
COC(=O)CCSCc1cn2cc(Cl)ccc2n1	373	2.8% (inactive)	-26.9% (inactive)	103%	-85.2% (inactive)	112%	-0.509 (inactive)	-1.7e-05 (inactive)	0.00629 (inactive)	18.6% (inactive)	56.9% (active)
CCNCC(O)COCC(O)CNCC (centres undefined)	493	-5.5% (inactive)	-14.4% (inactive)	84.2%	4.5% (inactive)	117%	-0.256 (inactive)	8.5e-06 (inactive)	0.0061 (inactive)	13.1% (inactive)	21.4% (inactive)
COc1ccc(CCn2c(NCCCN3CCOCC3)nc3c2c(=O)[nH]c(=O)n3C)cc1	395	2.1% (inactive)	-5.3% (inactive)	110%	-6.4% (inactive)	99.3%	-0.539 (inactive)	2.7e-05 (inactive)	0.00501 (inactive)	-6.62% (inactive)	-4.13% (inactive)
Cc1nc2ncnn2c(C)c1CCC(=O)NCCCN1CCN(c2cccc(Cl)c2)CC1	352	-2% (inactive)	-0.5% (inactive)	99.1%	-40.4% (inactive)	107%	-0.505 (inactive)	-5.1e-05 (inactive)	0.0065 (inactive)	4.7% (inactive)	16.9% (inactive)
CN(Cc1ccco1)C(=O)Cn1c(=O)oc2cc(S(=O)(=O)NCc3ccccc3)ccc21	924	2.8% (inactive)	20.1% (inactive)	104%	-17.8% (inactive)	96.6%	-0.55 (inactive)	2.5e-05 (inactive)	0.00749 (inactive)	13.5% (inactive)	10.8% (inactive)
COc1ccc(C)cc1NC(=O)C1CCN(S(=O)(=O)c2cccc3cccnc23)CC1	539	-6.5% (inactive)	13.2% (inactive)	76.6%	-6.8% (inactive)	106%	-0.535 (inactive)	-4.1e-05 (inactive)	0.00559 (inactive)	14.3% (inactive)	30.4% (inactive)
COCC(=O)Nc1cc(OC)ccc1OC	230	-7% (inactive)	8.8% (inactive)	87.6%	-28.5% (inactive)	84.6%	-0.501 (inactive)	3.1e-05 (inactive)	0.0057 (inactive)	12.1% (inactive)	31% (inactive)
CCOc1cc(C2C(C#N)=C(N)Oc3n[nH]c(CC)c32)ccc1OCCN1CCOCC1 (centres undefined)	421	23.4% (active)	12.6% (inactive)	108%	-49.3% (inactive)	101%	-0.506 (inactive)	-3.1e-05 (inactive)	0.00486 (inactive)	14.3% (inactive)	15.9% (inactive)

Reference: PubChem BioAssay
